# Screens deposited in PubChem BioAssay by National Center for Advancing Translational Sciences (NCATS).
# Rows were chosen to be rich in hits. Some 0.9% of all compounds tested hit in one or more screens of this group.
# BLM helicase inh: qHTS Assay for Inhibitors of Bloom's syndrome helicase (BLM); RecQ-like DNA helicase BLM (Homo sapiens), P54132; recombinant BLM DNA unwinding, fluorescence dequenching; Potency, µM (doses to about 56.1 µM), for inactives: at the highest dose activity change, negative = inhibition, actives largely listed as inhibitors; actives 0.2% (n = 350,000); AID 2528, 2010;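 also: potency is read from the fitted curve at half-maximal effect; plate controls were vehicle for no effect and no enzyme for full effect; nearly all actives have a fitted effect of over 35% in size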
# RGS12 GoLoco inh-1: qHTS Assay for Inhibitors of RGS12 GoLoco Motif Activity (Red Fluorophore) | Gai1:RGS12 GoLoco peptide FP, rhodamine, 10 min | Potency, µM (highest dose often 61.6 µM), inactives show at the top dose activity, negative = inhibition, usual class: inhibitors | actives 0.44% (n = 230,000) | AID 880, 2007; active = well fitted inhibition curve with a large enough effect, not every such curve was filed as active; inactive = no such curve, though single readings can be large or run the other way; also: potency is read from the fitted curve at half-maximal effect; % is scaled to controls: 0 for no effect and ±100 for the full control effect; nearly all actives have a fitted effect of over 30% in size
# APE1 inh-1: qHTS Assay for Inhibitors of the Human Apurinic/apyrimidinic Endonuclease 1 (APE1); Potency, µM (doses to about 65.8 µM), for inactives: top-dose activity change, negative = inhibition, actives largely listed as inhibitors; AID 2517, 2012; DNA repair nuclease/redox regulator APEX1 (Homo sapiens), P27695; recombinant APE1, TAMRA/BHQ-2 abasic DNA cleavage fluorescence; actives 0.35% (n = 350,000);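 also: potency is read from the fitted curve at half-maximal effect; plate controls were vehicle for no effect and reference inhibitor for full effect; nearly all actives have a fitted effect of over 55% in size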
# Target sequence (P27695 whole entry, looked up): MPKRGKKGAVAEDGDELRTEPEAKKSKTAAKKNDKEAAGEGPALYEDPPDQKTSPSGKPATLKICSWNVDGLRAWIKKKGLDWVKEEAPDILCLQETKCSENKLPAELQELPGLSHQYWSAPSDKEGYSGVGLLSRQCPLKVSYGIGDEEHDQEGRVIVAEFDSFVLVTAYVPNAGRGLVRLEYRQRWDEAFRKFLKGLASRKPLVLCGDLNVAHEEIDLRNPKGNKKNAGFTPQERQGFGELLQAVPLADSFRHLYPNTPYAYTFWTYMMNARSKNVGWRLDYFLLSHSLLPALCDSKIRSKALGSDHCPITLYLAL
#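 Quantitative HTS: incision of a TAMRA/BHQ-2 double-stranded substrate bearing a tetrahydrofuran abasic site by 0.75 nM APE1 raises fluorescence. Substrate 50 nM final, added after 15 min compound preincubation at room temperature; progress as third-minus-first kinetic read difference.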
# TRb SRC2 PPI: qHTS for Inhibitors of the Interaction of Thyroid Hormone Receptor and Steroid Receptor Coregulator 2; Potency, µM (series often up to 106 µM), for inactives: at the highest dose activity change, negative = inhibition, hits mostly inhibitors; Thyroid hormone receptor beta (Homo sapiens), P10828; actives 0.065% (n = 280,000); TRbeta-SRC2 peptide binding, fluorescence polarization; receptor liganded with 1 µM T3;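 also: potency is read from the fitted curve at half-maximal effect; plate controls were bound peptide for no effect and peptide without receptor for full effect; nearly all actives have a fitted effect of over 50% in size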
# Target sequence (P10828 whole entry, looked up): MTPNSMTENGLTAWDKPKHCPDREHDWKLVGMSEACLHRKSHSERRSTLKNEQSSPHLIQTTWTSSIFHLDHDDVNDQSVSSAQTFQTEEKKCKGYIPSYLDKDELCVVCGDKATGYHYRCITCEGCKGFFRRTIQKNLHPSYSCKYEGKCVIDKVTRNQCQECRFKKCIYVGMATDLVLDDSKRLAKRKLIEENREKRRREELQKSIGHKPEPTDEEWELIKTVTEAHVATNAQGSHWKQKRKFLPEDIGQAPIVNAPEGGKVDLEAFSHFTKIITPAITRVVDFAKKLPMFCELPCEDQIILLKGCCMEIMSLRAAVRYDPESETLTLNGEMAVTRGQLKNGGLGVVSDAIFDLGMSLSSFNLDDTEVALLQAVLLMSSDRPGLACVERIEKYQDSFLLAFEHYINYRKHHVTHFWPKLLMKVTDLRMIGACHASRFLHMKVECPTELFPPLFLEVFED
#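 Decrease in fluorescence polarization of 20 nM Texas Red SRC2 coactivator peptide flagged inhibition of its binding to 0.6 uM TRb LBD; 1 uM T3 included, incubation 5 hr, ex 555/em 632 nm.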
# RECQ1 inh-1: qHTS Assay for Inhibitors of RecQ-Like Dna Helicase 1 (RECQ1). ATP-dependent DNA helicase Q1 (Homo sapiens), P46063. RECQ1 DNA unwinding, red fluorescence kinetic read. Potency, µM (doses to about 57.3 µM), for the others: at the top dose activity, negative = inhibition, hits mostly inhibitors. actives 0.54% (n = 240,000). AID 2549, 2010;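 also: potency is read from the fitted curve at half-maximal effect; plate controls were vehicle for no effect and no enzyme for full effect; nearly all actives have a fitted effect of over 30% in size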
#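 RECQ1T1 50 nM; forked duplex (20 bp + 30-nt ss tails) 200 nM, ATP 2 mM final; pH 8.0, 2 mM MgCl2, 2.5 ug/ml poly(dI-dC); 15 min compound preincubation; discontinuous kinetic read over 2 h at RT.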
# TexasRed fluor: Total Fluorescence Counterscreen for Inhibitors of the Interaction of Thyroid Hormone Receptor and Steroid Receptor Coregulator 2; actives 0.29% (n = 280,000); Potency, µM (doses to about 106 µM), for inactives: top-dose fluorescence change, negative = quenching; AID 1479, 2009; TRb/SRC2 Texas Red total fluorescence interference; active = well fitted curve in either direction with a large enough effect; inconclusive = small, poorly fitted or top-dose-only effect; also: potency is read from the fitted curve at half-maximal effect; % is scaled to controls: 0 for no effect and ±100 for the full control effect
#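 Flags fluorescent or light-absorbing compounds by total fluorescence, S + 2P, at 555 nm excitation and 632 nm emission. Mixture: 20 nM Texas Red SRC2 peptide, 0.6 uM human TRb LBD, 1 uM T3, 5% DMSO; compound exposure 5 h at ambient temperature.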
# RGS12 GoLoco inh-2: Confirmation qHTS Assay for Inhibitors of RGS12 GoLoco Motif Activity (Red Fluorophore); shares compounds with RGS12 GoLoco inh-1; Gai1/rhodamine-RGS12 GoLoco peptide fluorescence polarization; Potency, µM (series often up to 57.1 µM), inactives show top-dose activity, negative = inhibition, actives largely listed as inhibitors; actives 50% (n = 110); AID 2390, 2010
# APE1 dye cs: Counterscreen for APE1 Inhibitors: Fluorescent Dye Displacement Assay; shares compounds with APE1 inh-1; DNA fluorescent dye displacement counterscreen, fluorescence; Potency, µM (top dose mostly 28.5 µM), for the others: at the top dose activity change, negative = inhibition, usual class: inhibitors; actives 7% (n = 480); AID 2564, 2010;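 also: loss of thiazole orange fluorescence as the dye is displaced from duplex DNA; potency is read from the fitted curve at half-maximal effect; 0% = ThO with dsDNA and no compound and -100% = ThO without dsDNA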
# Endo IV inh: Counterscreen for APE1 Inhibitors: qHTS Assay for Inhibitors of Endonuclease IV; Potency, µM (doses to about 27.1 µM), for inactives: top-dose activity change, negative = inhibition, most hits filed as inhibitors; AID 2565, 2010; actives 4% (n = 560); shares compounds with APE1 inh-1; E. coli Endo IV, fluorogenic AP-site DNA cleavage;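 also: potency is read from the fitted curve at half-maximal effect; plate controls were uninhibited enzyme wells for no effect and no enzyme buffer wells for full effect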
# APE1 inh-2: Confirmation qHTS Assay for Inhibitors of the Human Apurinic/apyrimidinic Endonuclease 1 (APE1). shares compounds with APE1 inh-1. purified APE1, fluorogenic abasic-site DNA cleavage. Potency, µM (highest dose often 57.1 µM), inactives show top-dose activity change, negative = inhibition, usual class: inhibitors. actives 44% (n = 750). AID 2572, 2010; also: potency is read from the fitted curve at half-maximal effect; % is scaled to controls: 0 for no effect and ±100 for the full control effect; nearly all actives have a fitted effect of over 30% in size
# APE1 FP: qHTS FP-Based Assay for Inhibitors of the Human Apurinic/apyrimidinic Endonuclease 1 (APE1); shares compounds with APE1 inh-1; APE1 binding to TAMRA-labelled double-stranded DNA, fluorescence polarization displacement; Potency, µM (highest dose often 28.5 µM), for the others: at the highest dose activity, negative = inhibition, actives largely listed as inhibitors; actives 7% (n = 480); also: potency is read from the fitted curve at half-maximal effect; % is scaled to controls: 0 for no effect and ±100 for the full control effect
# RECQ1 inh-2: Confirmation qHTS Assay for Inhibitors of RecQ-Like Dna Helicase 1 (RECQ1) - Round 2 Cherry Picks. shares compounds with RECQ1 inh-1. recombinant RECQ1 DNA unwinding, red fluorescence. Potency, µM (highest dose often 119 µM), for inactives: top-dose activity, negative = inhibition, usual class: inhibitors. actives 15% (n = 1,100); also: potency is read from the fitted curve at half-maximal effect; % is scaled to controls: 0 for no effect and ±100 for the full control effect; nearly all actives have a fitted effect of over 50% in size
# * hit, by the source's call; i = inactive; ? = inconclusive; . = not tested or not shown; [ ] = dose if it differs, or a comment. Unless noted, calls follow the shape of the dose curve; as a rule, active = well fitted curve in the direction sought with a large enough effect; inconclusive = small, poorly fitted or top-dose-only effect, or another doubt; inactive = no such curve, though single readings can be large; an effect the other way counts as inactive or inconclusive.
SMILES,BLM helicase inh,RGS12 GoLoco inh-1,APE1 inh-1,TRb SRC2 PPI,RECQ1 inh-1,TexasRed fluor,Endo IV inh,APE1 inh-2,others
CCc1n(CC(O)COCc2ccccc2)c2ccccc2[n+]1C (stereo unspecified),3.6%,3.16µM*,12.5%,6.8%,-11.2%,-0.3%,.,.,RGS12 GoLoco inh-2=15.8µM*
CC(C)(C)n1ncc2c(=O)n(Cc3ccc([S+](=O)([O-])N4CCOCC4)cc3)cnc21,.,.,-0.4%,.,.,.,.,.,
Cc1cccc(N(C(=O)c2ccc(Cl)cc2)C2CS(=O)(=O)CC2OC(=O)c2ccc(Cl)cc2)c1 (stereo unspecified),-7.2%,11.5%,7.6%,2.9%,?,-4.6%,.,.,RECQ1 inh-2=-11.3%
Cc1ccnc(NS(=O)(=O)c2ccc(NC(=O)C3C4C=CC(C4)C3C(=O)O)cc2)n1 (stereo unspecified),-6.5%,9.9%,?,-3.5%,-4.9%,-2.3%,.,-1.6%,
O=C(CSc1nnc(-c2cccc(S(=O)(=O)N3CCCC3)c2)n1-c1ccccc1)Nc1ccc(Cl)cc1,.,.,-3.4%,.,.,.,.,.,
COc1ccc(N(CC(=O)N2c3ccccc3CC2C)S(=O)(=O)c2c(C)noc2C)cc1 (stereo unspecified),-15.1%,6.5%,7.9%,-4.4%,?,2.0%,.,.,RECQ1 inh-2=-17.8%
Cc1cc(SCC(=O)c2ccc(O)c(O)c2)nc2ccccc12,-18.9%,10.2%,?,1.9%,25.1µM*,-1.8%,75.5%,?,APE1 dye cs=12.6µM*;APE1 FP=13.1%;RECQ1 inh-2=10µM*
Cc1nc2ccc(NC(=S)N3CCOCC3)cc2nc1C,-9.7%,8.6%,?,1.7%,18.5%,-2.0%,3.4%,-5.4%[24.4 µM],APE1 dye cs=0.1%;APE1 FP=6.4%
CCOC(=O)[C@H](CCc1ccccc1)N[C@@H](C)C(=O)N1Cc2ccccc2C[C@H]1C(=O)O,.,.,0.4%,.,.,.,.,.,
Cc1ccc(NC(=O)CSc2nnc(-c3ccc(S(=O)(=O)N4CCOCC4)cc3)n2C)cc1,-2.1%,-50.0%,-0.2%,-2.8%,3.4%,-3.6%,.,.,RGS12 GoLoco inh-2=4.1%
Cc1cc(C)c2c(=O)n(CC(=O)Nc3cccc(F)c3)sc2n1,-0.2%,31.6µM*,0.4%,1.6%,-7.8%,-8.6%,.,.,RGS12 GoLoco inh-2=31.6µM*
CCOC(=O)C1CCN(C(=O)Cn2ncc3c4ccccc4n(Cc4ccccc4F)c3c2=O)CC1,-3.2%,.,.,5.4%,.,-0.8%,.,.,
COc1cccc(/C=N/Nc2ccc(S(=O)(=O)O)cc2)c1O,-1.0%,2.3%,25.1µM*,0.2%,0.0%,-3.5%,-4.1%,?,APE1 dye cs=?;APE1 FP=-4.0%
Cc1c(C(=O)O)sc2nc3n(c(=O)c12)CCC3,4.2%,-6.7%,?,3.3%,?,-4.6%,.,?,RECQ1 inh-2=-13.9%
CC[n+]1ccc(/C=C2\Sc3ccccc3N2CCCS(=O)(=O)[O-])c2ccccc21,-3.6%,15.6%,?,-3.6%,-15.1%,-1.4%,.,?,
COC(=O)c1cc2oc3ccccc3c2n1Cc1ccccn1,-1.7%,-10.4%,?,-2.7%,-2.9%,-0.1%,2.5%,-1.9%[24.4 µM],APE1 dye cs=-9.0%;APE1 FP=8.4%
NC(=O)C1CCN(c2nc(-c3ccc4c(c3)OCO4)cs2)CC1,.,.,-14.6%,.,.,.,.,.,
COC(=O)c1ccccc1NC(=O)COC(=O)/C=C/c1ccco1,-12.0%,-4.6%,?,12.2%,-15.1%,-1.6%,-0.9%,?,APE1 dye cs=1.7%;APE1 FP=-13.7%
CC(C)OC(=O)c1cccc(C(=O)Oc2ccccc2)n1,-1.3%,-9.7%,-3.1%,-11.1%,-14.1%,-3.8%,.,.,
CC1CCCCC12NC(=O)N(CC(=O)Nc1sc3c(c1C(N)=O)CCC3)C2=O (stereo unspecified),1.0%,120.2%,7.94µM*,-11.1%,?,-7.1%,-4.9%,-24.2%[24.4 µM],APE1 dye cs=?;APE1 FP=3.9%;RECQ1 inh-2=-28.7%
O=C1/C(=C/C=C/c2ccco2)SC(=S)N1NS(=O)(=O)c1ccccc1,?,41.9%,2.51µM*,12.6%,3.55µM*,-28.4%,115.6%,3.55µM*,APE1 dye cs=-3.1%;APE1 FP=?
O=C1c2ccc3c4c(ccc(c24)C(=O)N1CCCCO)C(=O)N(CCCCO)C3=O,-0.8%,25.1µM*,?,-12.9%,7.08µM*,8.6%,.,.,RGS12 GoLoco inh-2=11.2µM*;RECQ1 inh-2=50.1µM*
